Results as given in the supplement of paper PMC10646978.
± gives the standard deviation.

Assays:
Settings in all cases: modulator concentration 10 µM
[1] = tested on: RAW-Dual (murine macrophage reporter line); experiment: NF-kB reporter (SEAP) activity fold change vs agonist alone; higher = enhanced NF-kB activity
Summary of the method: (§1)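 Compound reached 10 μM final in each well by pin transfer, onto RAW-Dual murine macrophage reporter cells seeded at 50 000 per well in 384-well plates. After 1 hour at 37 °C, the cells were stimulated overnight with a PRR agonist. SEAP in the supernatant was read with QUANTI-Blue at 620 nm absorbance for NF-κB, and Lucia luciferase was read with QUANTI-Luc luminescence for IRF. Each signal was turned into fold change against the mean agonist-only control on the same plate, and two replicate plates were averaged with propagated errors.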

[2] = tested on: RAW-Dual (murine macrophage reporter line); experiment: IRF reporter (Lucia luciferase) activity fold change vs agonist alone; higher = enhanced IRF activity
Summary of the method: as §1

[3] = tested on: RAW-Dual (murine macrophage reporter line); experiment: viability score (confluency relative to resting cells, overnight) (fraction); higher = more viable, active = viable (0.7 or more)
Summary of the method: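 RAW-Dual macrophages in 384-well plates were incubated overnight with compound, final concentration 10 μM. Confluency images from IncuCyte were processed in IncuCyte software into two masks covering all imaged wells. The viability score is each well's confluency relative to resting cells, and a compound met the cutoff when both masks exceeded 70% of resting cells.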

[4] = agonist: CpG ODN 1826 0.5 ug/mL

Row | Structure (SMILES) | NF-kB reporter [1, 4] | NF-kB reporter ([1]; agonist: LPS 0.1 ug/mL) | NF-kB reporter ([1]; agonist: MPLA […]) | IRF reporter ([2]; agonist: 3'3'-cGAMP 10 ug/mL) | IRF reporter ([2]; agonist: LPS 0.1 ug/mL) | IRF reporter ([2]; agonist: MPLA […]) | viability score [3]
1 | O=C(Nc1cc(C(F)(F)F)cc(C(F)(F)F)c1)c1ccc([N+](=O)[O-])cc1 | 0.977 ± 0.09 | 1.03 ± 0.14 | 1.02 ± 0.063 | 0.998 ± 0.03 | 1.42 ± 0.14 | 1.05 ± 0.075 | 1.01 (active)
2 | CC1CCN(c2ccc(-c3ccc(NC(=O)c4ccc5ncsc5c4)cc3)nn2)CC1 | 0.914 ± 0.039 | 0.98 ± 0.078 | 1.02 ± 0.057 | 0.967 ± 0.045 | 1.09 ± 0.12 | 1.17 ± 0.23 | 0.986 (active)
3 | O=S(=O)(NCCOCc1ccccc1)c1ccccc1 | 1.13 ± 0.093 | 1.05 ± 0.076 | 1.04 ± 0.14 | 1.02 ± 0.068 | 1.19 ± 0.18 | 1.27 ± 0.21 | 0.966 (active)
4 | CO[C@@]1(NC(=O)CSCC#N)C(=O)N2C(C(=O)[O-])=C(CSc3nnnn3C)CS[C@@H]21 [Prestw-700] | 0.993 ± 0.095 | 1.02 ± 0.088 | 0.927 ± 0.063 | 1 ± 0.033 | 1.47 ± 0.13 | 1.24 ± 0.12 | 0.997 (active)
5 | Cl.OC(CCN1CCCC1)(c1ccccc1)C1CCCCC1 (centres undefined) | 0.822 ± 0.28 | 1.13 ± 0.061 | 1.12 ± 0.088 | 0.625 ± 0.025 | 1.07 ± 0.14 | 1.18 ± 0.26 | 0.976 (active)
6 | CC(=NN1CCN(Cc2cccc3ccccc23)CC1)c1ccc(O)cc1 | 0.841 ± 0.062 | 0.886 ± 0.079 | 0.988 ± 0.026 | 0.849 ± 0.031 | 0.946 ± 0.1 | 0.963 ± 0.14 | 0.996 (active)
7 | CC(C(=O)O)c1ccc2c(c1)Cc1cccnc1O2 (centres undefined) | 1.29 ± 0.17 | 1.41 ± 0.38 | 1.1 ± 0.1 | 0.966 ± 0.03 | 1.55 ± 0.28 | 1.15 ± 0.14 | 0.985 (active)
8 | CN(C)CCC(c1ccc(Cl)cc1)c1ccccn1.O=C(O)/C=C\C(=O)O (centres undefined) | 1.02 ± 0.14 | 1.08 ± 0.23 | 1.1 ± 0.13 | 0.799 ± 0.042 | 1.23 ± 0.14 | 1.11 ± 0.085 | 0.995 (active)
9 | O=Cc1cn(CCOc2ccc(Br)cc2)c2ccccc12 | 1.25 ± 0.13 | 1.06 ± 0.054 | 1.59 ± 0.22 | 0.684 ± 0.033 | 0.674 ± 0.043 | 0.67 ± 0.085 | 0.977 (active)
10 | COc1cc2nc(N3CCN(C(=O)C4CCCO4)CC3)nc(N)c2cc1OC.Cl (centres undefined) | 0.503 ± 0.069 | 0.98 ± 0.24 | 0.904 ± 0.054 | 0.913 ± 0.055 | 1.34 ± 0.31 | 1.07 ± 0.14 | 0.988 (active)
11 | CC1=CCCC(=O)C2CC(C)(C)C2CC1 (centres undefined) | 0.95 ± 0.13 | 0.857 ± 0.11 | 0.89 ± 0.083 | 0.876 ± 0.031 | 1.05 ± 0.15 | 1.05 ± 0.3 | 1.05 (active)
12 | COc1ccc2[nH]c(S(=O)Cc3ncc(C)c(OC)c3C)nc2c1 (centres undefined) | 1.22 ± 0.23 | 1.01 ± 0.26 | 0.909 ± 0.065 | 0.83 ± 0.028 | 1.11 ± 0.27 | 0.934 ± 0.074 | 0.99 (active)
13 | C#CCN[C@@H]1CCc2ccccc21 [Prestw-1734] | 1.05 ± 0.06 | 0.933 ± 0.11 | 0.978 ± 0.026 | 0.977 ± 0.037 | 0.957 ± 0.054 | 0.973 ± 0.1 | 0.996 (active)
14 | CC(=O)Nc1ccc(NC(=S)NC(=O)C=Cc2ccc(Cl)cc2)cc1 | 1.08 ± 0.069 | 1.09 ± 0.096 | 0.946 ± 0.025 | 0.838 ± 0.089 | 0.932 ± 0.1 | 0.787 ± 0.22 | 0.991 (active)
15 | O=C(CCCN1CCC(O)(c2ccc(Br)cc2)CC1)c1ccc(F)cc1 [Prestw-509] | 0.892 ± 0.15 | 1.12 ± 0.14 | 1.04 ± 0.13 | 0.925 ± 0.024 | 1.01 ± 0.16 | 1.16 ± 0.13 | 0.998 (active)
16 | Nc1nc(Cl)nc2c1ncn2[C@H]1C[C@H](O)[C@@H](CO)O1 | 1.91 ± 0.4 | 1.39 ± 0.11 | 1.65 ± 0.12 | 0.723 ± 0.055 | 1.09 ± 0.096 | 1.08 ± 0.22 | 0.244 (inactive)
17 | Cc1ccc(C=C2Oc3c(ccc(O)c3CN3CCN(CCO)CC3)C2=O)cc1 | 1.12 ± 0.086 | 1.01 ± 0.13 | 1.19 ± 0.11 | 1.02 ± 0.038 | 1.39 ± 0.21 | 1.55 ± 0.3 | 1.02 (active)
18 | CN(C(=O)COc1coc(CN2CCN(c3ccccc3)CC2)cc1=O)c1ccccc1 | 0.931 ± 0.052 | 0.933 ± 0.06 | 0.977 ± 0.057 | 0.97 ± 0.034 | 1.18 ± 0.12 | 0.986 ± 0.088 | 1 (active)
19 | CN(C)CCCNc1cc(C(C)(C)C)nc2c(-c3ccccc3)cnn12 | 0.172 ± 0.017 | 0.13 ± 0.012 | 1.23 ± 0.18 | 0.0482 ± 0.0069 | 0.0973 ± 0.0058 | 0.712 ± 0.34 | 0.0497 (inactive)
20 | O=C(c1ccc(F)c(F)c1Nc1ccc(I)cc1F)N1CC(O)([C@@H]2CCCCN2)C1 | 0.155 ± 0.0087 | 0.0529 ± 0.0032 | 0.123 ± 0.012 | 0.871 ± 0.029 | 4.08 ± 0.27 | 1.81 ± 0.16 | 0.0873 (inactive)
21 | Cc1cccc(C(=O)Nc2cccc([N+](=O)[O-])c2C)c1 | 1.1 ± 0.067 | 1 ± 0.062 | 0.86 ± 0.095 | 0.964 ± 0.04 | 1.33 ± 0.15 | 1.12 ± 0.099 | 0.992 (active)
22 | C=CCn1c(=N)n(CC(O)c2ccco2)c2ccccc21.Cl (centres undefined) | 1.15 ± 0.13 | 0.961 ± 0.1 | 1.21 ± 0.056 | 1.07 ± 0.17 | 1.03 ± 0.043 | 0.936 ± 0.061 | 1 (active)
23 | CC1=C(CC(=O)O)c2cc(F)ccc2/C1=C\c1ccc(S(C)=O)cc1 (centres undefined) | 0.984 ± 0.14 | 0.828 ± 0.061 | 1.13 ± 0.098 | 1.09 ± 0.051 | 1.23 ± 0.073 | 1.41 ± 0.13 | 1 (active)
24 | CCc1ccc2oc(-c3ccc(NC(=O)c4ccc(C)c([N+](=O)[O-])c4)cc3)nc2c1 | 1.02 ± 0.08 | 1.04 ± 0.059 | 0.931 ± 0.089 | 1 ± 0.025 | 1.6 ± 0.22 | 1.33 ± 0.16 | 1.01 (active)
25 | COc1ccc(CN2CCN(C(c3ccc(F)cc3)c3ccc(F)cc3)CC2)c(OC)c1OC.Cl.Cl | 0.742 ± 0.032 | 0.927 ± 0.084 | 0.916 ± 0.049 | 0.604 ± 0.038 | 1.02 ± 0.24 | 1.17 ± 0.47 | 0.985 (active)
26 | COc1ccc([C@@H]2Sc3ccccc3N(CCN(C)C)C(=O)[C@@H]2OC(C)=O)cc1.Cl | 0.958 ± 0.074 | 1.02 ± 0.053 | 1.21 ± 0.064 | 0.969 ± 0.15 | 0.997 ± 0.11 | 1.05 ± 0.1 | 0.985 (active)
27 | O=C(c1cc2cc(F)ccc2s1)N1CCc2ncncc2C1 | 1.05 ± 0.099 | 1.03 ± 0.083 | 0.898 ± 0.063 | 0.927 ± 0.064 | 1.23 ± 0.14 | 1.12 ± 0.3 | 1.01 (active)
